# Screening data from PubChem BioAssay.
# SNCA viab count: GF-AFC viability counterscreen for inhibitors of alpha-synuclein gene (SNCA) expression | Potency, µM (titrated, usually from 57.1 µM), for inactives: top-dose activity change, negative = cytotoxicity, hits mostly cytotoxic | 0.12% of 150,000 active | HEK-293-SNCA-luc viability, GF-AFC fluorescence, 24 h;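 note: potency is the fitted concentration of half-maximal effect; 0% = DMSO-treated cells and -100% = medium-only wells without cells; nearly all actives have a fitted effect of over 30% in size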
#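 HEK-293-SNCA-luc cells (1500/well) plated 24 h, then exposed 24 h to a dilution series; GF-AFC added 30 min at 37C, fluorescence 405/540 nm; normalised to medium-only and DMSO wells, Hill fit.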
# IP6K1 inhibitor: Primary qHTS assay for small molecule inhibitors of Inositol hexaphosphate kinase 1 (IP6K1) | IP6K1 kinase, ADP-Glo luminescence, 2 h; stronger effect = lower value | activity change, % (series mostly up to about 58 µM) | 0.81% of 140,000 active | AID 1645851, 2021; in the data active = activity change below about -25%; note: % is set by controls: 0 for no effect and ±100 for the full control effect
#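 ADP-Glo luminescence measures ADP made by human IP6K1 during a 2 h RT reaction with ATP/IP6 (mix at 1.3 mM/130 uM); top library doses 57.5 and 19.1 uM final.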
# KDM5B inhibitor: Primary screen for KDM5B Histone Demethylases FDH-coupled qHTS; Lysine-specific demethylase 5B (Homo sapiens), Q9UGL1; KDM5B demethylase, FDH-coupled NADH fluorescence (FDH is formaldehyde dehydrogenase); Potency, µM (doses to about 57.7 µM), actives largely listed as inhibitors; 2.6% of 220,000 active; note: potency is the fitted concentration of half-maximal effect; 0% is about no effect; nearly all actives have a fitted effect of over 70% in size
#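 Inhibition is measured as reduced NADH fluorescence generation from FDH coupling to formaldehyde release. Truncated KDM5BΔAP at 200 nM final acts on H3K4me3 peptide (12.5 µM in substrate mix) in pH 7.5 HEPES buffer with Tween-20, 30 min, room temperature.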
# SNCA expr inh: Primary qHTS assay for inhibitors of alpha-synuclein gene (SNCA) expression; HEK-293 SNCA-luciferase knock-in, luminescence, 24 h; 0.17% of 140,000 active; AID 1671194, 2021; Potency, µM (titrated, usually from 57.2 µM), for inactives: top-dose activity change, negative = inhibition, usual class: inhibitors;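 note: potency is the fitted concentration of half-maximal effect; plate controls were DMSO cells for no effect and cell-free wells for full effect; nearly all actives have a fitted effect of over 45% in size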
# IP6K1 inh cnf: Confirmatory qHTS assay for small molecule inhibitors of Inositol hexaphosphate kinase 1 (IP6K1). recombinant IP6K1 kinase, ADP-Glo luminescence, 2 h. 13% of 1,200 active. shares compounds with IP6K1 inhibitor. Potency, µM (highest dose often 49 µM), for inactives: at the highest dose activity change, negative = inhibition, hits mostly inhibitors; note: potency is the fitted concentration of half-maximal effect; % is set by controls: 0 for no effect and ±100 for the full control effect; nearly all actives have a fitted effect of over 65% in size
# The depositor's hits bear a star; i = inactive; ? = inconclusive; · = not tested or not shown; ! = a repeat was not active; [ ] = another dose, or the depositor's remark. The list is not random: actives were taken first. Their share in the collection is about 2.9%. Unless noted, calls come from the whole dose curve; as a rule, active = well fitted curve in the direction sought with a large enough effect; inconclusive = small, poorly fitted or top-dose-only effect, or another doubt; inactive = no such curve, though single readings can be large; an effect the other way counts as inactive or inconclusive.
SMILES,SNCA viab count,IP6K1 inhibitor,KDM5B inhibitor,SNCA expr inh,IP6K1 inh cnf
CCOC(=O)c1cnc2ccc(Cl)cc2c1Nc1ccc(N2CCOCC2)cc1,-5.6%,-25.4*,i,-25.9%,-12.8%
COCCN(C)C[C@@H]1CN(C(=O)c2ccc(-c3ccccc3)n2C)C[C@@H]1CO,12.1%,-33.8*,i,132.7%,-14.5%
N#Cc1ccc2ncnc(NCCc3ccccc3)c2c1,-4.3%,-45.0*,·,·,10.3µM*
Cc1ccc(NC(=O)Cn2ncn3c(cc4ccccc43)c2=O)cc1C,-8.2%,-28.3*,?,3.7%,-7.1%
Cc1ccc(C2=Nc3ccccc3NC(c3ccncc3)=N2)cc1,-19.1%,-29.7*,i,-15.4%,8.9%
CCOCC(=O)N1CCCn2cc(-c3ccccc3)nc21,-6.6%,0.6,?,10.9%,·
O=C(Nc1ccc(I)cc1)c1cc(-c2ccc[nH]2)n[nH]1,-8.9%,-9.5,i,75.0%,?
O=C1N(Cc2ccc(F)cc2)C[C@H]2CN(Cc3ccccn3)CCN12,0.8%[87.6 µM],-32.5*,?,11.1%[87.6 µM],?
CN1CCC2(C1)CN(Cc1ccccc1)c1ccc(C(=O)NCCc3ccccn3)cc12 (stereo not drawn),5.4%[87.6 µM],-6.7,?,4.0%[87.6 µM],·
COc1ccc(OCC(=O)NCc2ccc3c(c2)CCN3C(=O)c2ccc(F)cc2)cc1,20.4%,-35.9*,?,-4.1%,-9.1%
O=C(Nc1ccc(Cl)cc1)N1CCN(c2ccc3nnc(-c4ccccc4)n3n2)CC1,?,-29.5*!,?,-17.3%,?
Cc1ccc(S(=O)(=O)Nc2cccc(-c3cn4cccc(C)c4n3)c2)cc1,-21.3%,-26.3*,i,29.5%,-1.7%
c1ccc(-c2cc3c(cn2)NCCN(Cc2ccsc2)C3)cc1,12.2%[87.6 µM],-25.4*,35.5µM*,-24.0%[87.6 µM],-9.0%
Cc1nc2cc(-c3cccc(F)c3)nn2c(C)c1CCC(=O)NC(C)c1ccccc1 (stereo not drawn),?,-25.5*,?,?,1.4%
Cc1noc(-c2ccc(N3CCC(C)CC3)c([N+](=O)[O-])c2)n1,-6.7%,-36.3*,i,90.2%,?
C[C@@H]1CN(C(=O)c2ccc3c(c2)NC(C)(COCC2CC2)CO3)C[C@H](C)O1 (stereo partly drawn),12.6%[87.6 µM],4.8,i,-12.1%[87.6 µM],·
O=C(CN1C(=O)COc2ccc(S(=O)(=O)NC3CCCC3)cc21)Nc1ccc(Cl)cc1F,-29.7%,-27.9*,i,10.2%,12.7%
CCN(Cc1nccn1C)C(=O)c1ccc(N2CCSCC2)nc1,-10.4%,20.3,?,-11.8%,·
CN(C)c1nccnc1OC1CCN(S(=O)(=O)Cc2ccccc2)C1 (stereo not drawn),-3.8%,-1.1,?,10.9%,·
CCC1(C)Cc2c(sc3nc(SC)n(-c4ccc(C)cc4)c(=O)c23)CO1 (stereo not drawn),10.5%,-50.1*,i,5.6%,21.9%
Nc1nc2c(s1)C(c1cccc(F)c1)CC(=O)N2 (stereo not drawn),0.0%,-31.2*,i,67.7%,?
COc1ccccc1C1CC(=O)Nc2nc(-c3ccccc3)[nH]c(=O)c21 (stereo not drawn),·,·,i,·,·
Cc1ccc(-c2cc3c(=O)n(CCNC(=O)c4ccoc4)ccn3n2)cc1C,-18.6%,-10.1,?,26.8%,·
COc1cc(C(=O)OCCCC(=O)c2ccc(Br)cc2)ccc1OCc1ccc(Cl)cc1,·,·,i,·,·
COc1ccc(NC(=O)C(=O)NCC2(c3ccccc3)CCCC2)c(OC)c1,3.6%,-26.7*,i,-0.4%,-2.1%
SMILES,SNCA viab count,IP6K1 inhibitor,KDM5B inhibitor,SNCA expr inh,IP6K1 inh cnf
CCOC(=O)c1ccccc1NC(=O)c1c(-c2ccccc2)noc1C,5.2%,-30.7*,?,?,-13.8%
COC(=O)Nc1cc(-c2cccnc2)nn1-c1ccccc1,-21.5%[87.6 µM],-1.4,·,22.1%[87.6 µM],·
COc1ccc(C(=O)OCc2ccccc2F)c(OC)c1OC,·,·,i,·,·
COc1ccc2[nH]c3c(c2c1)CCNC31CCN(C(=O)C2CC2)CC1,0.3%[12.5 µM],-3.0,?,-21.7%,·
CC(C)NC(=O)N1CC[C@H](N=C2Nc3cc(F)ccc3N(CC(F)F)c3ccc(Cl)cc32)C1,6.2%[12.5 µM],-4.9,·,·,-6.0%[13.7 µM]
COc1cccc(CN2CCCC(Cc3ncc(C)n3Cc3ccccc3)C2)c1OC (stereo not drawn),-12.3%,-8.6,i,-21.5%,·
CN1C(=O)N[C@H](Cc2c[nH]c3c(Cl)cccc23)C1=O,·,·,·,·,-4.9%
COc1ccc(OC)c(S(=O)(=O)Nc2cc(C(=O)NC(C)C)ccc2N2CCNCC2)c1,·,·,i,·,·
CCCOc1ccc(C2=NC(c3ccncc3)=Nc3ccc(C)cc3N2)cc1,-7.1%,-9.9,i,-7.0%,·
COc1cc(OC)cc(C(=O)N2CCC(N3CCCC3)CC2)c1,·,·,i,·,·
CSc1ccc(/C=C/c2nc3ccccc3n2S(=O)(=O)c2ccc(F)c(C)c2)cc1,-5.9%,-38.8*,?,-84.3%,?
c1cc(OCCN2CCCCC2)cc(-c2n[nH]c3ccc(-c4ncn[nH]4)cc23)c1,-18.6%,-47.2*,·,-2.0%,?
Cc1ccc(CSc2ncc(Cl)c(C(=O)Oc3ccc(F)cc3)n2)cc1,-0.7%,-25.2*,?,-6.7%,13.4%
CC(=O)c1cccc(NC(=O)Cn2ccn3nc(-c4ccc(F)cc4)c(CO)c3c2=O)c1,-28.2%,-29.6*,i,?,-12.6%
CCc1nn(CC(=O)N2CCN(c3cccc(C)c3C)CC2)c(=O)c2cc3sccc3n12,13.9%,-28.9*,i,-6.3%,-15.0%
CCCN(CCC)CCCNC(=O)Cn1cnc2sc(C)c(S(=O)(=O)N3CCCCC3)c2c1=O,6.0%,-27.4*,i,1.3%,-5.8%
Clc1ccc(-c2cc3c(cn2)CN(Cc2ccncc2)CCN3)cc1,-2.1%[87.6 µM],-26.9*,31.6µM*,-20.0%[87.6 µM],-0.9%
O=C(Cn1nc(-c2ccco2)ccc1=O)NC1CCCc2c1[nH]c1ccccc21 (stereo not drawn),-7.6%,-6.9,?,-11.3%,·
C=CCOC(=O)COc1ccc2oc(=O)cc(-c3cc4cccc(OC)c4o3)c2c1,·,·,i,·,·
Cc1ccccc1OC(=O)c1nc(SCc2ccccc2F)ncc1Cl,?,-12.8,i,2.8%,·
CN(C)C(=O)c1cc(-c2ccc(Cl)cc2)cn1C,-6.7%,-33.3*,i,58.5%,?
COc1ccc(Nc2cc3c(cn2)CN(Cc2ccncc2)CCN3)cn1,-10.9%[87.6 µM],-8.8,i,-22.6%[87.6 µM],·
CCCCc1ccc(-n2nnnc2SCC(=O)Nc2cccc(NC(C)=O)c2)cc1,·,·,i,·,·
CCC(=O)OCCCNc1nc(-c2ccc(Cl)cc2)nc2ccccc12,-9.4%,-25.3*,?,10.8%,?
